From PubChem BioAssay AID1159580 (chemical genetic matrix, 2015)
In all, about 5,500 compounds went through this assay and about 2,000 (36%) were called active. Not shown: some 18% with an inconclusive outcome. Cut-off read from the data, not from the text of the source: active = normalized growth mostly below about 0.91 (no sharp cut-off); inconclusive = no clear call, values can overlap the other calls; inactive = mostly above about 0.92. The list shows a part of the results.

Assay: chemical genetic growth profiling, strain panel (AID 1159580);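 note: tested at 20 µM; growth read once vehicle control cultures reached saturation at 30 °C; 1 = growth at the plate median or of vehicle wells; lower values mean less growth of the strain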
Settings: S. cerevisiae deletion strains, growth OD

Measured: normalized growth

CC(=O)c1cc(CC=C(C)C)c(O)c(CC=C(C)C)c1
active: locus YBR021W, strain FUR4, stronger effect = lower value 1.42 [resistant] | locus YDR162C, strain NBP2, stronger effect = lower value 0.665 | locus YHR030C, strain SLT2, stronger effect = lower value 0.878
inactive: locus YAL013W, strain DEP1, stronger effect = lower value 0.924 | locus YAL021C, strain ccr4, stronger effect = lower value 1 | locus YAL026C, strain drs2, stronger effect = lower value 1.01 | locus YAL030W, strain snc1, stronger effect = lower value 1.01 | locus YBL061C, strain skt5, stronger effect = lower value 1 | locus YBR009C, strain hhf1, stronger effect = lower value 1 | locus YBR023C, strain chs3, stronger effect = lower value 1 | locus YBR171W, strain sec66, stronger effect = lower value 1.01 | locus YBR229C, strain ROT2, stronger effect = lower value 0.989 | locus YBR231C, strain swc5, stronger effect = lower value 1 | locus YBR279W, strain paf1, stronger effect = lower value 1.02 | locus YCL011C, strain gbp2, stronger effect = lower value 1.01 | locus YCL016C, strain dcc1, stronger effect = lower value 1.01 | locus YCL029C, strain bik1, stronger effect = lower value 0.96 | locus YCL061C, strain MRC1, stronger effect = lower value 1.01 | locus YCL069W, strain vba3, stronger effect = lower value 1 | locus YCR088W, strain abp1, stronger effect = lower value 1 | locus YDL005C, strain med2, stronger effect = lower value 1.02 | locus YDL035C, strain GPR1, stronger effect = lower value 0.947 | locus YDL040C, strain nat1, stronger effect = lower value 1.01 | locus YDL074C, strain BRE1, stronger effect = lower value 0.797 | locus YDL101C, strain DUN1, stronger effect = lower value 0.945 | locus YDL134C, strain PPH21, stronger effect = lower value 0.987 | locus YDL185W, strain tfp1, stronger effect = lower value 0.927 | locus YDL192W, strain arf1, stronger effect = lower value 0.919 | locus YDR001C, strain nth1, stronger effect = lower value 1 | locus YDR069C, strain doa4, stronger effect = lower value 1 | locus YDR101C, strain arx1, stronger effect = lower value 0.969 | locus YDR137W, strain rgp1, stronger effect = lower value 0.939 | locus YDR150W, strain NUM1, stronger effect = lower value 0.969 | locus YDR159W, strain sac3, stronger effect = lower value 1.02 | locus YDR195W, strain ref2 1.06 | locus YDR297W, strain sur2, stronger effect = lower value 1.01 | locus YDR318W, strain mcm21, stronger effect = lower value 0.971 | locus YDR334W, strain swr1, stronger effect = lower value 1.01 | locus YDR335W, strain msn5, stronger effect = lower value 1.02 | locus YDR388W, stronger effect = lower value 0.977 | locus YDR392W, strain spt3, stronger effect = lower value 0.977 | locus YDR502C, strain sam2, stronger effect = lower value 0.955 | locus YEL003W, strain gim4, stronger effect = lower value 1.01 | locus YEL037C, strain rad23, stronger effect = lower value 1 | locus YEL061C, strain CIN8 (second series), stronger effect = lower value 1.01 | locus YEL061C, strain CIN8, stronger effect = lower value 0.989 | locus YER015W, strain faa2, stronger effect = lower value 1 | locus YER016W, strain bim1, stronger effect = lower value 1.01 | locus YER110C, stronger effect = lower value 0.966 | locus YER111C, strain swi4, stronger effect = lower value 1.02 | locus YER155C, strain BEM2 (second series), stronger effect = lower value 1.03 | locus YER155C, strain BEM2, stronger effect = lower value 1 | locus YER167W, strain BCK2, stronger effect = lower value 0.992 | locus YFR010W, strain ubp6, stronger effect = lower value 1.01 | locus YGL078C, strain dbp3, stronger effect = lower value 0.984 | locus YGL086W, strain mad1, stronger effect = lower value 0.953 | locus YGL167C, strain pmr1, stronger effect = lower value 0.987 | locus YGL173C, strain kem1, stronger effect = lower value 1.01 | locus YGL227W, strain vid30, stronger effect = lower value 1.01 | locus YGL240W, strain doc1, stronger effect = lower value 1.03 | locus YGL248W, strain PDE1, stronger effect = lower value 0.93 | locus YGL253W, strain hxk2, stronger effect = lower value 1.01 | locus YGR078C, strain PAC10, stronger effect = lower value 0.922 | locus YGR135W, strain pre9, stronger effect = lower value 0.978 | locus YGR252W, strain gcn5, stronger effect = lower value 0.921 | locus YHR013C, strain ard1, stronger effect = lower value 1.06 | locus YHR027C, strain rpn1, stronger effect = lower value 1 | locus YHR079C, strain IRE1 (second series), stronger effect = lower value 0.97 | locus YHR094C, strain hxt1, stronger effect = lower value 0.982 | locus YHR129C, strain ARP1, stronger effect = lower value 0.97 | locus YHR142W, strain chs7, stronger effect = lower value 0.995 | locus YHR200W, strain rpn10, stronger effect = lower value 0.963 | locus YIL066C, strain RNR3, stronger effect = lower value 0.965 | locus YIL073C, strain SPO22, stronger effect = lower value 0.846 | locus YIL125W, strain kgd1, stronger effect = lower value 0.984 | locus YIR030C, strain dcg1, stronger effect = lower value 0.98 | locus YJL092W, strain hpr5, stronger effect = lower value 1.01 | locus YJL095W, strain BCK1 (second series), stronger effect = lower value 1.01 | locus YJL095W, strain BCK1, stronger effect = lower value 0.9 | locus YJL115W, strain asf1, stronger effect = lower value 1.02 | locus YJL129C, strain trk1, stronger effect = lower value 0.974 | locus YJL134W, strain LCB3, stronger effect = lower value 0.983 | locus YJL154C, strain vps35, stronger effect = lower value 1.02 | locus YJL164C, strain tpk1, stronger effect = lower value 0.999 | locus YJL166W, strain qcr8, stronger effect = lower value 1.02 | locus YJL168C, strain set2, stronger effect = lower value 0.984
